Test [1] in a line: compounds binding Alexa647 anti-His antibody – biochemical, small-molecule microarray, 635 nm fluorescence, artefact control for SMM control protein annotation, primary screen (AID 1128).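 Also: score merges feature fluorescence with signal-to-noise for each printed compound spot.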 Conditions: higher = more signal.
Test [2] has as its system Human papillomavirus type 1a E7 protein (residues 1-88). The test is described as follows: HPV1a E7 small-molecule binders, primary screen, biochemical, small-molecule microarray, residues 1-88, 635 nm (AID 1129). Conditions: small-molecule microarray binding, fluorescence 635 nm; higher = more signal.
Test [3] deals with Focal adhesion kinase 1 (Homo sapiens) (UniProt Q05397). Kind of test: PTK2 protein binding on printed compound slides – biochemical, small-molecule microarray, 635/667 nm fluorescence, BSA, DTT, primary screen (AID 1130).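 Also: composite of spot emission at 667 nm and signal to noise over triplicate slides.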 The conditions noted are these: 635 nm fluorescence, higher = more signal.
Focal adhesion kinase 1 (Homo sapiens), sequence (Q05397 whole entry, looked up): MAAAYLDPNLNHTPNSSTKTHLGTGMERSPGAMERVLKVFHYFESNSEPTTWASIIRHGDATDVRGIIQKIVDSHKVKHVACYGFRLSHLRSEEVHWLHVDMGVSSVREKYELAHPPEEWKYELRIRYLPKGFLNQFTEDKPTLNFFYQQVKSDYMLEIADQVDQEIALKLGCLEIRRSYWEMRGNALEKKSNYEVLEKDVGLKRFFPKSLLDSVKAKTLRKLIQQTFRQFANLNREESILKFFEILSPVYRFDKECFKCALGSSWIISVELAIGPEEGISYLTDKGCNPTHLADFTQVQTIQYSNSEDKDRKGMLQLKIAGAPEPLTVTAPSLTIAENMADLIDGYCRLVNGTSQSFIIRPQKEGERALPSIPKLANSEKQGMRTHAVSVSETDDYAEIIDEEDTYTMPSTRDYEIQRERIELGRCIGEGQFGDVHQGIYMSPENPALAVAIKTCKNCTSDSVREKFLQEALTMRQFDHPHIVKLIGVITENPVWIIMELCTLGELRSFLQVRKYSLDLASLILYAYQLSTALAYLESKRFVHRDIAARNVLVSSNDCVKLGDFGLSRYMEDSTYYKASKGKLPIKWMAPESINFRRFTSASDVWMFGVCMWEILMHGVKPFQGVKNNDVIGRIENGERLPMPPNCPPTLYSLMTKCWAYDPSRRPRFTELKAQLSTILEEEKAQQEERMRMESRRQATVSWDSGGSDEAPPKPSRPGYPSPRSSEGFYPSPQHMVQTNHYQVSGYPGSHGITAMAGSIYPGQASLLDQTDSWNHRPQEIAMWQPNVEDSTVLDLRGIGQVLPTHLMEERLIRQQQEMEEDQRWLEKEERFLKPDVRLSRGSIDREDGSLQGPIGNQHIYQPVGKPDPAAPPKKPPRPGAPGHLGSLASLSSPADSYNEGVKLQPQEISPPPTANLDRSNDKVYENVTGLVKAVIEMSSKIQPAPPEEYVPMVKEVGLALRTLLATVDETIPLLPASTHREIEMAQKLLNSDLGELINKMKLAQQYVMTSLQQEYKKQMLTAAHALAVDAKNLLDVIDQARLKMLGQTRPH
For test [4], the system named is Fibrinogen (Alexa647-labelled). The test is described as follows: Alexa647-fibrinogen binding to printed small molecules – biochemical, small-molecule microarray, 635/667 nm fluorescence, artefact control for SMM control-protein annotation, profiling panel (AID 1131).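 Also: z-score merges 667 nm fluorescence with per-spot signal-to-noise over triplicate slides.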 Conditions: fibrinogen-A647 binding fluorescence, higher = more signal.
For test [5], the target named is Follistatin (Homo sapiens) (UniProt P19883). The test is described as follows: FST protein binding to printed compounds – biochemical, small-molecule microarray, 635/667 nm fluorescence, primary screen (AID 1132). Conditions: 635 nm fluorescence, higher = more signal.
Follistatin (Homo sapiens), sequence (P19883 whole entry, looked up): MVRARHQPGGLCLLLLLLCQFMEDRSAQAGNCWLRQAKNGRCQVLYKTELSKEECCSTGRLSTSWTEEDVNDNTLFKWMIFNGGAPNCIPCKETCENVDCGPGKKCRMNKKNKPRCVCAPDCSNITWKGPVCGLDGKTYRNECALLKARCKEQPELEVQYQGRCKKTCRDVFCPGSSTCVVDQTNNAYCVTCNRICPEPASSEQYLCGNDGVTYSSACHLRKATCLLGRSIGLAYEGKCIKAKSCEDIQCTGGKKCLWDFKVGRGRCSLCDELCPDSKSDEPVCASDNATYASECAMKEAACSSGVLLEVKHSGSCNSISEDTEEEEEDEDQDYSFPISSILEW
The target in test [6] is Fibroblast growth factor 2 (Homo sapiens) (UniProt P09038). Kind of test: basic fibroblast growth factor binding to printed compounds – biochemical, small-molecule microarray, 635/667 nm fluorescence, primary screen (AID 1133). Conditions: FGF2, fluorescence 635/667, higher = more signal.
Fibroblast growth factor 2 (Homo sapiens), sequence (P09038 whole entry, looked up): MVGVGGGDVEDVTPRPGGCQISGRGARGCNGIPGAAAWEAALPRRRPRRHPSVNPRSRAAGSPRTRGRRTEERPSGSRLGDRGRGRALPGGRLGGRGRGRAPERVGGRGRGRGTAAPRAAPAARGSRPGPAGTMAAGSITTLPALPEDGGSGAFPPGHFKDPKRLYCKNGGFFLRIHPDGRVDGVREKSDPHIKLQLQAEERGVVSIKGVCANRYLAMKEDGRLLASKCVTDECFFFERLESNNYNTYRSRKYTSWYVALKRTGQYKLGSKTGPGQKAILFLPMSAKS
Test [7] is described as follows: JC-1 mitochondrial potential readout, lung cancer cells – cell-based, A549, JC-1 fluorescence, basal, 24 h, 100 nL, profiling panel (AID 1138).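 Also: A549 lung adenocarcinoma cells under basal conditions with no added stimulus; test concentration not given here.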 Conditions: higher = more signal.
For a further test, the system named is Lefty1. The test is described as follows: Lefty1 protein binding to printed compounds – biochemical, small-molecule microarray, 635/667 nm fluorescence, primary screen (AID 1139). The conditions noted are these: fluorescence 635/667, higher = more signal.
The test system of test [8] is wheat germ agglutinin (Triticum aestivum), Alexa647-labelled. Kind of test: Alexa647-WGA lectin binding to printed small molecules – biochemical, small-molecule microarray, 635/667 nm fluorescence, artefact control for SMM control-protein annotation, profiling panel (AID 1140).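 Also: score merges 667 nm feature emission with signal to noise over triplicate slides.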 Conditions: WGA-A647 binding, 635 nm fluorescence, higher = more signal.
In test [9] the target is Luciferin 4-monooxygenase (Photinus pyralis) (UniProt P08659). The test is described as follows: inhibition of purified Photinus pyralis luciferase – biochemical, luminescence, purified enzyme, 2006 set, primary screen (AID 1141).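 Also: cell-free assay with purified firefly luciferase at 100 ng per well in PBS; test concentration not given here.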 Conditions: purified firefly luciferase, SteadyGlo luminescence, 30 min; higher = more signal, called active from +8 up or from −8 down.
Luciferin 4-monooxygenase (Photinus pyralis), sequence (P08659 whole entry, looked up): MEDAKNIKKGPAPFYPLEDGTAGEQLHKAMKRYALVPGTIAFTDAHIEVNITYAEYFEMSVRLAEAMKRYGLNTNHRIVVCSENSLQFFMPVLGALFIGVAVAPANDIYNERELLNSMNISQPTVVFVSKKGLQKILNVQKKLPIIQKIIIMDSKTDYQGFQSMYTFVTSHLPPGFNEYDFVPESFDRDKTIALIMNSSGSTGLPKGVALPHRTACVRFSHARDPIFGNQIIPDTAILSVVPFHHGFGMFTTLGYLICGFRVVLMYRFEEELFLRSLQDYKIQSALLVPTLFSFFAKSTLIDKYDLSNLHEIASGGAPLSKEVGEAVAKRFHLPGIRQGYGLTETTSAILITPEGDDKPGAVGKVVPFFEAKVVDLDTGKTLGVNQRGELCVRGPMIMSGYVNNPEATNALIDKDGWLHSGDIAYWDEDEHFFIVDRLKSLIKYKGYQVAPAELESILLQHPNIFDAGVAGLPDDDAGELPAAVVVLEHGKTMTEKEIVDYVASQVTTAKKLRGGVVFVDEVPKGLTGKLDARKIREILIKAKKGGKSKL
The test system of test [10] is Wnt5a (protein binding on small-molecule microarray). Kind of test: small molecules binding Wnt5a protein – biophysical, small-molecule microarray, 635/667 nm fluorescence, primary screen (AID 1142).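 Also: fluorescence read at 667 nm with signal to noise per printed feature.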 The conditions noted are these: 635 nm fluorescence, higher = more signal.
Test [11] can be described thus: ATP-based viability of Huh7 replicon cells – cell-based, CellTiter-Glo luminescence, basal, 48 h, cytotoxicity control for HCV replication inhibitor project, primary screen (AID 1143).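 Also: Huh7 hepatoma cells carrying a hepatitis C replication reporter with no stimulus; test concentration not given here.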 The conditions noted are these: higher = more signal, called active from +8 up or from −8 down.
Test [12] in a line: Pseudomonas biofilm growth suppression – PAO1 strain, BacTiter-Glo luminescence, LB-PBS, primary screen (AID 1144). The conditions noted are these: P. aeruginosa PAO1 biofilm, 12 h, higher = more signal.
The nature of test [13]: basal CRE-LacZ reporter activity in PC12 – cell-based, unstimulated, primary screen (AID 1145). The conditions noted are these: no forskolin, luminescence, 4.5 h, higher = more signal, called active from +8 up or from −8 down.
Test [14] in a line: forskolin-driven CRE-LacZ activity in PC12 – cell-based, CRE-LacZ reporter, forskolin-stimulated, primary screen (AID 1146).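 Also: PC12 cells with 6xCRE LacZ reporter stimulated by forskolin 10 µM; beta-galactosidase reporter signal reflecting CREB driven transcription.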 Conditions: luminescence, 4.5 h, higher = more signal, called active from +8 up or from −8 down.
The target in test [15] is Streptavidin (Streptomyces avidinii) (UniProt P22629). Kind of test: compounds binding control protein streptavidin – biophysical, small-molecule microarray, 635/667 nm fluorescence, artefact control for SMM compound annotation, primary screen (AID 1147).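 Also: signal reflects streptavidin binding to arrayed compounds as a control protein.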 Conditions: higher = more signal.
Streptavidin (Streptomyces avidinii), sequence (P22629 whole entry, looked up): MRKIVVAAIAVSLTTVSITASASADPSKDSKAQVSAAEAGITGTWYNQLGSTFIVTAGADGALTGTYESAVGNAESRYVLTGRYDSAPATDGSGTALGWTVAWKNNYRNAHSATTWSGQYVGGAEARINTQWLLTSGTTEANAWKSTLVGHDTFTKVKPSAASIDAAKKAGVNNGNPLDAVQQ
Test [16] in a line: probe aInhba binding on compound microarray – biochemical, small-molecule microarray, 635/667 nm fluorescence, primary screen (AID 1148).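 Also: score merges 667nm spot fluorescence with signal-to-noise for antibody binding to printed compounds.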 The conditions noted are these: higher = more signal.
In test [17] the target is Torsin-1A (Homo sapiens) (UniProt O14656). Kind of test: TOR1A wild-type binding on microarray – cell lysate, small-molecule microarray, lysate, 635/667 nm, primary screen (AID 1149). Conditions: COS7 hTOR1A-WT lysate, 635 nm fluorescence, higher = more signal.
Torsin-1A (Homo sapiens), sequence (O14656 whole entry, looked up): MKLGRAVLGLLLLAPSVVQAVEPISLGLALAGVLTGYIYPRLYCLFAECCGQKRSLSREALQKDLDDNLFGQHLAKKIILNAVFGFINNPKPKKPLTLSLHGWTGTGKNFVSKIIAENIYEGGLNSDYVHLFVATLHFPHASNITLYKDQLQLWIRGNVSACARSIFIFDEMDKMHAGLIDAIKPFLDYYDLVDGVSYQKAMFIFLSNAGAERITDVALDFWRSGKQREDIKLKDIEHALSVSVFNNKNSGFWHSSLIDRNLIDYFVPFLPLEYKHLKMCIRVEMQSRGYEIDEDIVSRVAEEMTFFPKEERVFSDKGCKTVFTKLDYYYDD
Test [18] has the same target. The test is described as follows: torsin A mutant lysate binding on microarrays – cell lysate, small-molecule microarray, COS7 lysate, 635/667 nm fluorescence, primary screen (AID 1150).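 Also: score pools 667 nm emission and signal to noise measuring lysate protein binding.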 Conditions: COS7 hTOR1A mutant lysate, 635 nm fluorescence, higher = more signal.
In test [19] the test system is Sonic hedgehog protein (Shh). Kind of test: Sonic hedgehog microarray binding compounds – biochemical, small-molecule microarray, 635/667 nm fluorescence, primary screen (AID 1151).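 Also: Shh protein binding to compounds spotted on small-molecule microarray slides; score combines spot fluorescence intensity with signal-to-noise across triplicate slides.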 Conditions: 635 nm fluorescence, higher = more signal.

The source made the active and inactive calls. Unless noted, no rule for the calls is given here.

Regarding `CN(C)CCCCNC(=O)[C@H]1C[C@H]2C(=O)N3CCC[C@H]3C(=O)N2[C@H]1c1ccc(O)cc1`, the composite z-score was -0.268 in test [1]; -1.6 in test [2]; -0.401 in test [3]; -1.05 in test [4]; 0.443 in test [5]; -1.01 in test [6]. Also, the composite z-score in the test with Lefty1 is -0.428; in [8] it was -0.534; in [10], -1; in [15] it was -1.34; in test [16], -0.643; in the test with Torsin-1A (Homo sapiens) [17], -1.3. Also, the composite z-score with Torsin-1A (Homo sapiens) [18] was -1.04; in test [19], -0.229. The z-score was -0.983 in test [7]; 0.501 (inactive) in test [9]; -2.49 (inactive) in [11]; -1.5 (inactive) in [12]; -0.667 (inactive) in [13]; -0.942 (inactive) in test [14].
With `[N-]=[N+]=NCc1ccccc1C[C@@]1(C(=O)N2CCCCC2)N=C(c2ccc(OCCCO)cc2)O[C@@H]1c1ccccc1N=[N+]=[N-]`, the composite z-score came to 1.4 in test [1]; 1.14 in test [2]; 0.759 in test [3]; 0.769 in test [4]; 0.249 in [5]; 0.157 in [6]. The composite z-score in the test on Lefty1 was -0.162; in [8], 0.885; in test [10] it was -0.269; in test [15], 0.75; in [16], -0.209; with Torsin-1A (Homo sapiens) [17] it was 0.704. Also, the composite z-score was 0.826 in the test with Torsin-1A (Homo sapiens) [18] and 0.0369 in test [19]. Further, the z-score is 1.25 in test [7]; -6.07 (inactive) in test [9]; -3.28 (inactive) in [11]; 1.48 (inactive) in [12]; 0.596 (inactive) in [13]; -1.16 (inactive) in test [14].
Take `COC(=O)[C@@]1(Cc2ccc(F)cc2)[C@H]2c3cc(C(=O)N4CCCC4)n(CCc4c[nH]c5ccc(OC)cc45)c3C[C@H]2CN1C(=O)c1ccccc1`: the composite z-score in test [1] worked out at 2.4; in test [2], 1.22; in [3] it was 2.48; in test [4], 0.845; in test [5], 0.685; in [6] it was 0.6. Further, the composite z-score in the test with Lefty1 worked out at 0.385; in test [8] it was 0.977; in [10], 1.51; in test [15], 1.53; in [16] it was 1.62; with Torsin-1A (Homo sapiens) [17] it was 0.844. In addition, the composite z-score with Torsin-1A (Homo sapiens) [18] was found to be 0.736; in test [19], 0.0332. Also, the z-score in test [7] was -1.17; in test [9], 1.64 (inactive); in [11] it was -4.66 (inactive); in test [12] it was -0.23 (inactive); in [13], 0.0041 (inactive); in test [14] it was -0.556 (inactive).
For the compound `COc1ccc(CCNC(=O)[C@@]2(Sc3ccc(C)cc3)CC(=O)N(Cc3cc(C(F)(F)F)cc(C(F)(F)F)c3)[C@@H]2c2ccc(CO)cc2I)cc1`, the composite z-score was -0.361 in test [1]; -0.162 in test [2]; 0.368 in [3]; 0.562 in test [4]; 0.801 in test [5]; -0.525 in [6]. Moreover, the composite z-score in the test with Lefty1 is 0.012; in test [8] it was -0.0603; in [10], -0.466; in [15] it was 0.762; in test [16], 0.0184; in the test with Torsin-1A (Homo sapiens) [17], 0.579. Besides, the composite z-score with Torsin-1A (Homo sapiens) [18] was -0.145; in [19], 0.697. Besides, the z-score in [7] is 0.345; in test [9] it was 0.664 (inactive); in test [11] it was -0.73 (inactive); in [12], -0.623 (inactive); in test [13] it was -0.554 (inactive); in test [14] it was 1.05 (inactive).

For the origin of these results see PubChem BioAssay.
